{"source": "PubChem BioAssay AID686978", "about": "(National Center for Advancing Translational Sciences (NCATS), 2013)", "note": "Hit rate of the full screen: of about 420,000 compounds, about 64,000 (15%) were called active. Another 27% or so got no clear call; they are omitted. Only a sample is shown. Unmarked numbers belong to inactive results. The call rests on the fitted dose curve; in most records, active means well fitted inhibition curve with a large enough effect; inconclusive means small, poorly fitted or top-dose-only effect; inactive means flat fitted curve, though single readings scatter. On the % scale 0 is the no-effect control and ±100 the full control effect; potency means the concentration at half of the fitted maximal effect."}
{"experiment": "qHTS for Inhibitors of human tyrosyl-DNA phosphodiesterase 1 (TDP1): qHTS in cells in absence of CPT; further: nearly all actives have a fitted effect of over 55% in size", "conditions": "DT40 Tdp1-/- hTDP1 cells, no CPT, ATP luminescence, 48 h; activity change, negative = growth inhibition: at 46.2 µM (top of the series)", "summary_of_the_method": "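Cells were dispensed at 400 per well, compounds added by pin tool, plates incubated ≥48 hr at 37 °C, then CellTiter-Glo added for 30 min at room temperature before luminescence reading. Line: DT40 Tdp1-/- complemented with hTDP1; camptothecin omitted.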", "units": {"activity change, negative = growth inhibition": "%"}}
{"smiles": "COC(=O)c1ccc(Sc2ccc(F)cc2)c(N)c1", "activity change, negative = growth inhibition": -25}
{"smiles": "CCOc1ccc(CNC(=O)C2CCCN(c3nnc(C)c4c(C)n(-c5ccccc5)nc34)C2)cc1", "note": "(centres undefined)", "Potency": "18.4 µM (active)"}
{"smiles": "C#Cc1cc(N2CCN(C(=O)c3ccoc3)CC2)n2nc(-c3cccc(Cl)c3)cc2n1", "Potency": "5.8 µM (active)"}
{"smiles": "COc1ccc(CCNC(=O)CN(c2ccccc2)S(C)(=O)=O)cc1OC", "activity change, negative = growth inhibition": 9.69}
{"smiles": "CCc1ccc(CCC(=O)Nc2ccc(S(N)(=O)=O)cc2)o1", "activity change, negative = growth inhibition": -3.63}
{"smiles": "COC(=O)C(=Nc1ccccc1)/C(C(=O)C(=O)N(C)c1ccccc1)=C(\\O)c1ccc(Cl)cc1", "activity change, negative = growth inhibition": -0.772}
{"smiles": "Cc1ccc2c(C)c(C(=O)N3CCC(N4CCC(C(=O)NC5CC5)CC4)CC3)oc2c1", "activity change, negative = growth inhibition": -6.02}
{"smiles": "O=C(COC(=O)[C@H](Cc1ccccc1)NC(=O)c1cccs1)Nc1cc(F)ccc1F", "activity change, negative = growth inhibition": -8.16}
{"smiles": "O=C(NN1C(=O)C2C3C=CC(O3)C2C1=O)c1ccccc1", "note": "(centres undefined)", "activity change, negative = growth inhibition": 6.73}
{"smiles": "O=C(Nc1ccccc1-c1ccccc1)c1ccccc1[N+](=O)[O-]", "activity change, negative = growth inhibition": 15.4}
{"smiles": "CCOC(=O)c1c(NC(=O)CSc2cn(CCNC(=O)c3cccc(C(F)(F)F)c3)c3ccccc23)sc2c1CCC2", "activity change, negative = growth inhibition": -3.22}
{"smiles": "COc1nc(-c2ccc(Cl)cc2)ccc1-c1noc(-c2cccs2)n1", "activity change, negative = growth inhibition": -8.38}
{"smiles": "Cc1cccc(NC(c2cccc(F)c2)c2ccc3ccc(C)nc3c2O)n1", "note": "(centres undefined)", "Potency": "5.8 µM (active)"}
{"smiles": "Cc1ccc(NC(=O)C(=O)NCC(c2cccnc2)N2CCOCC2)cc1", "note": "(centres undefined)", "activity change, negative = growth inhibition": -17.6}
{"smiles": "NC(=O)c1ccsc1NC(=O)c1ccco1", "activity change, negative = growth inhibition": -9.46}
{"smiles": "Nc1ncnc2c1ncn2[C@@H]1O[C@H](C(=O)NS(=O)(=O)c2c(Cl)nc3sccn23)[C@@H](O)[C@H]1O", "activity change, negative = growth inhibition": -0.108}
{"smiles": "CCOC(=O)C1CCCN(C(=O)c2sc3nc(C)nc(N4CCOCC4)c3c2C)C1", "note": "(centres undefined)", "activity change, negative = growth inhibition": -8.49}
{"smiles": "CCCN(CCC)c1ccc(C(O)c2nnc(-c3ccccc3)o2)cc1", "note": "(centres undefined)", "activity change, negative = growth inhibition": -2.41}
{"smiles": "CNc1nc(=O)n(C2CCCO2)cc1C", "note": "(centres undefined)", "activity change, negative = growth inhibition": -0.128}
{"smiles": "Nc1nc(SCC(=O)NN(c2ccccc2)c2ccccc2)n[nH]1", "activity change, negative = growth inhibition": -12.2}
{"smiles": "CN(C(=O)CN1CCN(c2cc(-c3ccc(OCc4ccccc4)cc3)ncn2)CC1)c1ccccc1", "Potency": "18.4 µM (active)"}
{"smiles": "CC(C)c1ccc(NC(=O)C2CCN(c3nc(-c4ccc(C(C)C)cc4)no3)CC2)cc1", "Potency": "13 µM (active)"}
{"smiles": "Cc1ccc(C(C[N+](=O)[O-])c2c(C)cc3ccccn23)cc1", "note": "(centres undefined)", "Potency": "16.4 µM (active)"}
{"smiles": "COc1ccc(-c2nc3c4ccccc4n(CC(=O)Nc4ccc(C(C)=O)cc4)c(=O)n3n2)cc1", "activity change, negative = growth inhibition": -1.26}
{"smiles": "CC(=O)OC[C@@H]1CN(Cc2ccccc2)C[C@H](n2cnc3c(NCc4ccco4)ncnc32)O1", "activity change, negative = growth inhibition": -11.8}
{"smiles": "CCO[C@@H]1OC(C(=O)N2CCOCC2)=C[C@H](C)[C@H]1CCCO", "activity change, negative = growth inhibition": -6.76}
{"smiles": "Nc1nonc1C(=O)NCCc1ccccc1", "activity change, negative = growth inhibition": 2.03}
{"smiles": "CS(=O)(=O)N(Cc1nc2sc3c(c2c(=O)[nH]1)CCCC3)C1CCCCC1", "Potency": "23.1 µM (active)"}
{"smiles": "O=C(CSc1cccc[n+]1[O-])c1ccc(-c2ccccc2)cc1", "Potency": "0.82 µM (active)"}
{"smiles": "COc1ccc(C)cc1NC(=S)Nc1ccccc1SC", "activity change, negative = growth inhibition": 4.85}
{"smiles": "COc1ccc(C(CNC(=O)c2cc3c(s2)CCCC3)N2CCOCC2)cc1", "note": "(centres undefined)", "activity change, negative = growth inhibition": 0.592}
{"smiles": "O=C(Nc1nnc(SCc2ccccc2Cl)s1)c1cccc([N+](=O)[O-])c1", "activity change, negative = growth inhibition": -24.4}
{"smiles": "C=CCN1C=C(C(=O)c2ccccc2)C(=O)CC1", "activity change, negative = growth inhibition": -0.111}
{"smiles": "Cc1c(C)c2c(OCC(=O)N[C@@H](C(=O)O)c3ccccc3)cc3c(c2oc1=O)CCC(C)(C)O3", "activity change, negative = growth inhibition": -5.21}
{"smiles": "O=C1c2ccccc2C(O)N1Cc1ccccc1Cl", "note": "(centres undefined)", "activity change, negative = growth inhibition": -7.23}
{"smiles": "Nc1ccc(Oc2ccc(Cl)cc2)cc1", "activity change, negative = growth inhibition": -10.6}
{"smiles": "O=C(O)c1cccc(NC(=S)N/N=C/c2c[nH]c3ccccc23)c1", "activity change, negative = growth inhibition": 14.2}
{"smiles": "CC(=O)c1ccc(NC(=O)Nc2ccc([N+](=O)[O-])cc2C)cc1", "Potency": "16.4 µM (active)"}
{"smiles": "N#CCCN(CCC#N)c1nnc(-c2ccccc2)s1", "activity change, negative = growth inhibition": -4.74}
{"smiles": "CC(C)c1ccc(Nc2ncccc2C#N)cc1", "activity change, negative = growth inhibition": -21.5}
{"smiles": "CCCCC(CC)C(=O)Nc1ccc(Cl)cn1", "note": "(centres undefined)", "activity change, negative = growth inhibition": 0.311}
{"smiles": "O=C1CSC(c2cccc(F)c2)N1c1ccccc1F", "note": "(centres undefined)", "activity change, negative = growth inhibition": -21}
{"smiles": "CCCCCCCCCCCCCCCCO", "activity change, negative = growth inhibition": 4.89}
{"smiles": "Cc1ccnc(N)c1", "activity change, negative = growth inhibition": -12.1}
{"smiles": "O=C1CSC(=S)N1c1ccc(Cl)c(Cl)c1", "activity change, negative = growth inhibition": -2.25}
{"smiles": "CCc1nnc(NC(=O)C2CC(=O)N(c3ccc4c(c3)OCCO4)C2)s1", "note": "(centres undefined)", "Potency": "18.4 µM (active)"}
{"smiles": "O=C(NCC1CCCCC1)c1cc(S(=O)(=O)N2CCCCC2)ccc1N1CCOCC1", "Potency": "inactive"}
{"smiles": "O=C(CSc1nc(=O)[nH]c2c1CCCC2)Nc1cc(C(F)(F)F)ccc1Cl", "Potency": "16.4 µM (active)"}
{"smiles": "Cc1ccc(NC(=O)CSc2nc3ccccc3c3nc(CCn4cncc4C)nn23)cc1F", "Potency": "20.6 µM (active)"}
